Reference: PubChem BioAssay (EPA / NIEHS)
The source holds several records for some structures; these can differ, active in one and inactive in another. Activity calls are given as the source filed them. Rule for the calls: active = hit-call score of the fitted dose curve at least 0.9, where 1 is the maximum; inactive = score below 0.9.

Experiment: ATG_Oct_MLP_CIS: Attagene CIS-FACTORIAL HepG2 Assay for human Octamer-Binding Transcription Factor (Oct) (AID 2282993)
Conditions: HepG2 Attagene cis-factorial Oct reporter, mRNA; actives raise or lower the signal
Method: ATG_CIS is a cell-based, multiplexed-readout assay that uses HepG2, a human liver cell line, with measurements taken at 24 hours after chemical dosing in a 24-well plate.ATG_Oct_MLP_CIS is one of 52 assay component(s) measured or calculated from the ATG_CIS assay. It is designed to make measurements of mRNA induction, a form of inducible reporter, as detected with fluorescence intensity signals by Reverse transcription polymerase chain reaction (RT-PCR) and Capillary electrophoresis technology.Data from the assay component ATG_Oct_MLP_CIS was analyzed into 1 assay endpoint. This assay endpoint, ATG_Oct_MLP_CIS, was analyzed with bidirectional fitting relative to DMSO as the negative control and baseline of activity. Using a type of inducible reporter, measures of mRNA for gain or loss-of-signal activity can be used to understand the reporter gene at the transcription factor-level as they relate to the gene POU2F1. Furthermore, this assay endpoint can be referred to as a primary readout, because this assay has produced multiple assay endpoints where this one serves a reporter gene function. To generalize the intended target to other relatable targets, this assay endpoint is annotated to the dna binding intended target family, where the subfamily is POU domain protein.
Human liver HepG2 cells are transiently transfected with multiple reporter transcription units (MRTUs) in 6-well plates using FuGene 6 reagent (Roche; 3 ml FuGene/1 mg DNA). The MRTU constructs are regulated by a cis-regulating element (promoter). […] A major difference between the CIS and TRANS system is that in CIS activities of endogenous TFs are measured, whereas the TRANS assay evaluates changes in activities of exogenous, chimeric NR-Gal4 proteins. […] At the end of 24 hour incubation, total RNA was isolated using TriZol reagent (Invitrogen). The isolated RNA is then reverse-transcribed using oligo(dT) primer and Mo-MLV reverse transcriptase (Invitrogen) with DNAse I (Ambion) treatment for 30 min. The one-tenth of the produced cDNA was amplified by PCR using Taq DNA polymerase (Invitrogen) and two reporter sequence-specific primers. The PCR products were fluorescently labeled by primer extension with 6-arboxyfluorescein (6-FAM) 5'-labeled reporter sequence-specific primer (2 min at 95 C, 20 s at 68 C and 10 min at 72 C) and these products were digested with 5U of HpaI (New England Biolabs) for 2h at 37 C. The fragments were purified using Qiaquick PCR columns (Qiagen), analyzed on an ABI 3130xL genetic analyzer (Applied Biosystems) with peak positions identified by using a set of X-rhodamine (ROX)-labeled MapMarker1000 molecular weight standards (BioVentures). The raw capillary electrophoresis data was processed using Attagraph software (Attagene).

| Compound | outcome | AC50 |
| --- | --- | --- |
| Nc1cc(Cl)cc(C(=O)O)c1Cl | inactive | – |
| CC(C)COC(=O)c1ccccc1C(=O)OCC(C)C | – | 83 µM (active) |
| CCNS(=O)(=O)C(F)(F)C(F)(F)C(F)(F)C(F)(F)C(F)(F)C(F)(F)C(F)(F)C(F)(F)F | inactive | 96.5 µM (active) |
| Oc1ccccc1Cl | inactive | – |
| Nc1ccc(Cc2ccc(N)cc2)cc1 | inactive | – |
| COc1cc(C=O)cc2c1[C@H](COC(N)=O)[C@]1(OC(C)=O)ON2C[C@H]2[C@@H]1N2C(C)=O | – | 0.179 µM (active) |
| COC(=O)Nc1nc2ccccc2[nH]1 | inactive | – |
| CC(C)(C)OOC(=O)c1ccccc1 | inactive | – |
| Clc1ccc(C(c2ccc(Cl)cc2)C(Cl)Cl)cc1 | – | 49.7 µM (active) |
| Cc1ccc([N+](=O)[O-])cc1 | inactive | – |
| c1ccc2c(c1)oc1ccccc12 | inactive | – |
| Clc1ccc(C(c2ccc(Cl)cc2)C(Cl)(Cl)Cl)cc1 | inactive | – |
| CCN(CC)N=O | inactive | – |
| O=C(N[C@H](c1ccccc1)[C@@H]1CN2CCC1CC2)c1c(Cl)ccc(C(F)(F)F)c1Cl | inactive | – |
| CO[C@@H]1[C@H](OC(=O)NC(=O)CCl)CC[C@]2(CO2)[C@H]1[C@@]1(C)O[C@@H]1CC=C(C)C | – | 40.5 µM (active) |
| CNC(=O)Oc1cccc2c1OC(C)(C)C2 | inactive | – |
| ClC1=C(Cl)[C@]2(Cl)[C@H]3[C@H]([C@@H]4C=C[C@H]3C4)[C@@]1(Cl)C2(Cl)Cl | – | 25.1 µM (active) |
| CCC(C)c1ccc(O)cc1 (stereo not given) | – | 67.9 µM (active) |
| CCN(CC)CCO | inactive | – |
| CN(C)c1ccccc1 | inactive | – |

| Compound | outcome | AC50 |
| --- | --- | --- |
| CCOC(=O)[C@]1(c2ccccc2)Oc2ccccc2[C@@H]1N | – | 28.8 µM (active) |
| Cc1ccc(N=C=O)cc1N=C=O | inactive | – |
| [As]#[In] | inactive | – |
| CC(C)N(Cc1ccccc1)C(=O)C(C)(C)C | inactive | – |
| ClCCOCCCl | inactive | – |
| O=C1CCCO1 | inactive | – |
| O=C(Oc1ccc(Br)cc1)N1CCN2CCC1CC2 | inactive | – |
| CCC[CH2][Sn]([Cl])([CH2]CCC)[CH2]CCC | inactive | – |
| O=[N+]([O-])c1ccc(Oc2ccc(Cl)cc2Cl)cc1 | inactive | – |
| CS(=O)(=O)NC(=O)c1cc(Oc2ccc(C(F)(F)F)cc2Cl)ccc1[N+](=O)[O-] | inactive | – |
| OCCCBr | inactive | – |
| c1ccc(NNc2ccccc2)cc1 | inactive | – |
| CN(C)[C@@H]1C(=O)C(C(N)=O)=C(O)[C@@]2(O)C(=O)C3=C(O)c4c(O)cccc4[C@@](C)(O)[C@H]3C[C@@H]12 | inactive | – |
| C=CCc1ccc2c(c1)OCO2 | inactive | – |
| O=[N+]([O-])C(Br)(CO)CO | – | 156 µM (active) |
| c1ccc(C2CO2)cc1 (stereo not given) | inactive | – |
| CN(C)C(=O)Nc1ccc(Cl)cc1 | inactive | – |
| COP(=S)(OC)SCN1C(=O)c2ccccc2C1=O | inactive | – |
| CC(C)(OOC(C)(C)c1ccccc1)c1ccccc1 | – | 59.6 µM (active) |
